# Data published in ChEMBL document CHEMBL1157539, “Thousands of chemical starting points for antimalarial lead identification” (Nature, 2010).
# “And” between values parts separate entries of the source, which are not always exact repeats. Equal entries are not always repeated. In all, about 13,000 compounds were measured (“IFI”: median about 4, highest 2% from about 17 on). Only a selection was taken, and the highest values are over-represented in it overall.
# Test: GSK_TCMDC: Inhibition Frequency Index (IFI). The number of non-kinase HTS assays where a compound showed > 50 % inhibition, expressed as a percentage of the number of such assays in which the compound was tested
# Format: functional
row,SMILES,IFI
1,COc1ccc(N(c2nc(-c3cc(Cl)ccc3Cl)cs2)C2CCNCC2)cc1,23.1%
2,c1ccc(C(OCCC2CCN(Cc3cccc4cccnc34)CC2)c2ccccc2)cc1,3.1%
3,CN(C(=O)OCc1ccccc1)C1CCC(CCN2CCC3(CC2)C(=O)NCN3c2cccc(C(F)(F)F)c2)(c2ccccc2)CC1 (stereo not given),8.63%
4,CC1CN=C(Nc2ncc(Cl)cc2Cl)N1 (stereo not given),0.7%
5,O=C(C=Cc1ccc(Br)cc1)NC1CCC(CN2CCC(c3c[nH]c4ccccc34)CC2)CC1 (stereo not given),6.38%
6,CC(Cc1ccc(OCCCCOc2ccccc2)cc1)NCCCN1CCOCC1 (stereo not given),30.1%
7,CC(Cc1ccc(OCc2ccccc2)cc1)NCC(O)c1cccc(Cl)c1 (stereo not given),15.6%
8,O=C(NCc1ccccc1)c1nn(CCCN2CCC3(CC2)C(=O)NCN3c2ccccc2)cc1-c1ccc(Cl)c(Cl)c1,24.3%
9,CN(c1cc(NC(=O)c2cccs2)ccn1)C1CCN(Cc2ccccc2)CC1,2.78%
10,COC(=O)c1ccc(CC(C)NCC(O)c2cccc(OCc3ccccc3)c2)cc1 (stereo not given),5.76%
11,CC(Cc1ccc(OCc2ccc(CCN(C)C)cc2)cc1)NCCc1cccc(Cl)c1 (stereo not given),5.84%
12,C[C@H](Cc1ccc(OCCCCCCOc2ccccc2)cc1)NC[C@@H](O)c1cc(Br)no1,13.5%
13,O=C(Nc1ccc(Cl)c(Cl)c1)N1CCC(CN2CCC(c3c[nH]c4ccccc34)CC2)CC1,4.23%
14,CC(Cc1ccc(NC(=O)[C@H](C)NCCc2cccc(Cl)c2)cc1)NCCc1cccc(Cl)c1 (stereo not given in full),9.35%
15,CC(=O)C1(c2ccccc2)CCN(CCC(NC(=O)c2cc(C(F)(F)F)cc(C(F)(F)F)c2)c2ccc(Cl)c(Cl)c2)CC1 (stereo not given),1.45%
16,Fc1ccc(N(c2nc(-c3cc(F)cc(C(F)(F)F)c3)cs2)C2CCNCC2)cc1,17.1%
17,CC(=O)Nc1ccc2[nH]cc(C3CCN(CC4CCN(C(=O)/C=C/c5ccc(Cl)c(Cl)c5)CC4)CC3)c2c1,1.46%
18,CN(C)CCc1c[nH]c2ccc(C(=O)Nc3ccc(-c4ccncc4)cc3)cc12,5.19%
19,COc1cccc(C(=O)C2CC2CN2CC=C(c3c(C)[nH]c4ccccc34)CC2)c1 (stereo not given),3.74%
20,O=C(c1cc(C(F)(F)F)cc(C(F)(F)F)c1)N1CCC(CCN2CCC3(CC2)C(=O)NCN3c2ccccc2)CC1Cc1ccc(Cl)c(Cl)c1 (stereo not given),20%
21,O=C(Nc1cc(C(F)(F)F)cc(C(F)(F)F)c1)c1cc(Cl)ccc1O,33.3%
22,Cc1cc(NC(=O)[C@@H](Nc2ccc(C#N)c3ccccc23)C2CCCCC2)ccc1F,3.85%
23,O=C(c1cc(C(=O)NCc2ccc(Cl)cc2)c(=O)n(Cc2ccc(Cl)cc2)c1)c1cc(Cl)ccc1O,0%
24,CC[C@H]1CN2CC[C@H]1C[C@H]2[C@H](O)c1cc(N2CCCC(CO)C2)nc2ccc(OC)cc12 (stereo not given in full),0%
25,C[C@H](Cc1ccc(OCCCCCCOc2ccccc2)cc1)NC[C@H](O)c1cccc(Cl)c1,7.64%

row,SMILES,IFI
1,CC(Cc1ccc(OCCCCOc2ccccc2)cc1)NCCCn1ccnc1 (stereo not given),32.6%
2,CC(Cc1ccc(OCCOc2ccccc2)cc1)NCC(O)c1cccc(Cl)c1 (stereo not given),6.38%
3,CN1C2CCC1c1cc(NC(=O)c3cc(-c4ccc(Cl)cc4)cs3)ccc12 (stereo not given),13.3%
4,CCC1(C)N=C(N)N=C(N)N1c1ccc(Cl)cc1 (stereo not given),0%
5,CCCCCCC(C)(C)c1cc(O)c2c3c(c(=O)oc2c1)CCN(Cc1ccccc1)C3,2.22%
6,Cc1csc(-c2ccc3[nH]cc(C4=CCN(C)CC4)c3c2)n1,0%
7,CC[C@H]1CN2CC[C@H]1C[C@H]2[C@H](O)c1cc(-c2ccccc2C)nc2ccc(OC)cc12,5.44%
8,O=C1NCN(c2ccc(O)cc2)C12CCN(CCCC(c1ccc(F)cc1)c1ccc(F)cc1)CC2,4.32%
9,Cn1nc(C(F)(F)F)cc1-c1ccc(C(=O)NC2CCC(CN3CCC(c4c[nH]c5ccccc45)CC3)CC2)s1 (stereo not given),6.16%
10,Cc1ccc(CC(C)NC[C@H](O)c2cccc(Cl)c2)cc1 (stereo not given in full),4.38% and 0.72%
11,COC(C(=O)OCCC1CCCN1C)(c1ccccc1)C1CCCCC1 (stereo not given),1.45%
12,O=C(NC1CCC(CN2CCC(c3c[nH]c4ccccc34)CC2)CC1)c1cc2cccc([N+](=O)[O-])c2[nH]1 (stereo not given),3.65%
13,COc1cccc(O)c1CNCC(O)c1cccc(C(F)(F)F)c1 (stereo not given),0.78%
14,N[C@@H](CCN1CCC(c2cccc(O)c2)CC1)Cc1ccc(F)c(F)c1,12.1%
15,CN1CC=C(c2c[nH]c3ccc(Sc4ccccc4)cc23)CC1,3.7%
16,O=C1c2ccccc2CCC1CCN1CC=C(c2c[nH]c3ccccc23)CC1 (stereo not given),2.92%
17,CCCCCc1cc(O)c2c(c1)OC(C)(C)CC2C1=CCN(Cc2ccccc2)CC1 (stereo not given),2.86%
18,Cc1nc(C)c(-c2ccc(Oc3ccc(OC(F)(F)F)cc3)cc2)c(OC(=O)N(CCNC(C)C)C(C)C)c1Br,18%
19,N#Cc1c(F)cc(N2CCC(NCC[C@H](N)Cc3ccc(F)c(F)c3)CC2)cc1F,21.9%
20,O=C(/C=C/c1ccccc1Cl)NC1CCC(CN2CCC(c3c[nH]c4ccccc34)CC2)CC1 (stereo not given),5.04% and 6.94%
21,O=C(NCc1ccc(S(=O)(=O)N2CCC(CN3CCC(c4c[nH]c5ccccc45)CC3)CC2)s1)c1ccccc1,6.85%
22,CCCCCCCCNCC(O)c1ccc(Cl)c(Cl)c1 (stereo not given),11.1%
23,CCCCCOc1ccc(CC(C)NCC(O)c2cccc(Cl)c2)cc1 (stereo not given),4.86%
24,COc1cc(NC(=O)c2nn(CCCN3CCC4(CC3)C(=O)NCN4c3ccccc3)cc2-c2ccc(Cl)c(Cl)c2)cc(OC)c1OC,15.4%
25,CNCCCCCCOc1ccc(CC(C)NCC(O)c2cccc(C(F)(F)F)c2)cc1 (stereo not given),7.8%

row,SMILES,IFI
1,CC(Cc1ccc(NC(=O)CCNCc2ccccc2)cc1)NCCc1cccc(Cl)c1 (stereo not given),32.4%
2,COC(C(=O)OCCC1CCCN1C)(c1ccccc1)c1ccccc1 (stereo not given),2.19%
3,COc1cccc(CN2CCC(CCOC(c3ccccc3)c3ccccc3)CC2)c1O,3.1%
4,O=C(Nc1ccccc1C(F)(F)F)NC1CCC(CN2CCC(c3c[nH]c4ccccc34)CC2)CC1 (stereo not given),4.29% and 2.14%
5,CC(Cc1ccc(OCCCCOc2ccccc2)cc1)NCCCc1nc2ccccc2[nH]1 (stereo not given),33.3%
6,CNCCN(C)C(=O)Oc1c(Br)c(C)nc(C)c1-c1ccc(Oc2ccc(OC(F)(F)F)cc2)cc1,12.4%
7,CC(Cc1ccc(OCCOc2ccccc2)cc1)NCC(O)c1cccc(C(F)(F)F)c1 (stereo not given),2.9%
8,O=C(C=Cc1ccc(F)c(Br)c1)N1CCC(CN2CCC(c3c[nH]c4ccccc34)CC2)CC1,6.62%
9,CC(Cc1ccc(OC2CCCCC2)cc1)NCC(O)c1cccc(Cl)c1 (stereo not given),21.7%
10,CCOC(=O)c1c(CN2CCN(C)CC2)n(Cc2ccccc2)c2cc(Br)c(O)cc12,5.56%
11,O=C(/C=C/c1ccccc1Cl)NC1CCC(CN2C3CCC2CC(c2c[nH]c4ccccc24)C3)CC1 (stereo not given),6.38%
12,COc1ccc(C=CC(=O)NC2CCC(CN3CCC(c4c[nH]c5ccccc45)CC3)CC2)cc1 (stereo not given),7.19% and 5.04%
13,CC(Cc1ccc(NC(=O)CCCc2ccccc2)cc1)NCCc1cccc(Cl)c1 (stereo not given),4.29%
14,COc1cccc(CC(C)NCC(O)c2cccc(Cl)c2)c1 (stereo not given),1.44%
15,O=C1Nc2cccc3c2C1(CCCCN1CC=C(c2c[nH]c4ncccc24)CC1)CCC3 (stereo not given),4.41%
16,CC(C)CNCc1ccc(-c2cccc(CN(C(=O)CCC3CCCC3)C3CCN(Cc4ccccc4)CC3)c2)cc1,9.29%
17,CC(Cc1ccc(OCCCCOc2ccccc2)cc1)NCCc1ccccc1Cl (stereo not given),28%
18,CC(=O)N(Cc1cccc(-c2cccc(CNCc3ccc4c(c3)OCO4)c2)c1)C1CCN(Cc2ccccc2)CC1,4.51%
19,COc1ccc(C2CNCc3c2cc(OC)c(OC)c3Cl)cc1 (stereo not given),2.94%
20,COc1cccc(CCNC(C)Cc2ccc(OCCCCOc3ccccc3)cc2)c1 (stereo not given),31%
21,COc1ccc(F)cc1-c1csc(N(c2ccc(F)cc2)C2CCNCC2)n1,14.4%
22,CNCCCN(C)C(=O)Oc1c(Br)c(C)nc(C)c1-c1ccc(Oc2ccc(OC(F)(F)F)cc2)cc1,7.41%
23,CC(Cc1ccc(Oc2ccccc2)cc1)NCC(O)c1cccc(C(F)(F)F)c1 (stereo not given),4.96%
24,CC(Cc1ccc(OCCCCOc2ccccc2)cc1)NCCC1CCCN1C (stereo not given),32.5%
25,CC(Cc1ccc(Oc2ccc(Cl)cc2)cc1)NCC(O)c1cccc(Cl)c1 (stereo not given),7.3%
